Legend:
Experiment in all cases: PBM binding z-score (relative to random genomic background probes); higher = stronger binding; sequences stand for … in GC…GCGATTGACAGCGTAGAATGAAGG
[1] = tested on: FXR:RXRa (NR concentration 270 nM, RXRa partner concentration 90 nM)
Summary of the method: (§1)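 The probes on custom Agilent 4×180K protein-binding microarrays were double-stranded, with 34-nt variable regions bearing direct-repeat seeds, single-nucleotide variants, half-site ablations and random human genomic background sequences. Incubation lasted 1 h with ligand-free nuclear receptor dimers in PBS pH 7.4, 2% milk, 0.02% Triton X-100, 1 mM DTT, 0.2 mg/mL BSA and 0.4 mg/ml salmon testes DNA. Antibodies against each partner (one per run) detected bound dimers, and fluorescence scans were regression-normalized. Binding z-scores take the random background probes as reference.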

[2] = tested on: LXRa:RXRa (NR concentration 270 nM, RXRa partner concentration 90 nM)
Summary of the method: as §1

[3] = tested on: LXRa homodimer (NR concentration 270 nM)
Summary of the method: as §1

[4] = tested on: LXRb:RXRa (NR concentration 270 nM, RXRa partner concentration 90 nM)
Summary of the method: as §1

[5] = tested on: LXRb homodimer (NR concentration 270 nM)
Summary of the method: as §1

[6] = tested on: PPARa:RXRa (NR concentration 270 nM, RXRa partner concentration 90 nM)
Summary of the method: as §1

[7] = tested on: PPARg:RXRa (NR concentration 180 nM, RXRa partner concentration 90 nM)
Summary of the method: as §1

[8] = tested on: PPARg:RXRa 270nM:90nM, anti-RXR (NR concentration 270 nM, RXRa partner concentration 90 nM)
Summary of the method: as §1

[9] = tested on: PPARg:RXRa 30nM:10nM, anti-RXR (NR concentration 30 nM, RXRa partner concentration 10 nM)
Summary of the method: as §1

[10] = tested on: PPARg:RXRa 90nM:30nM, anti-RXR (NR concentration 90 nM, RXRa partner concentration 30 nM)
Summary of the method: as §1

[11] = tested on: PPARg:RXRa DBDmut IVT, anti-RXR (DBD mutation: RXRa K156A/R161A, NR concentration 270 nM, RXRa partner concentration 90 nM)
Summary of the method: as §1

[12] = tested on: PPARg:RXRa IVT, anti-PPARg (NR concentration 270 nM, RXRa partner concentration 90 nM)
Summary of the method: as §1

[13] = tested on: PPARg DBDmut:RXRa IVT, anti-PPARg (DBD mutation: PPARg1 K132A/R137A, NR concentration 270 nM, RXRa partner concentration 90 nM)
Summary of the method: as §1

[14] = tested on: PPARg DBDmut IVT, anti-PPARg (DBD mutation: PPARg1 K132A/R137A, NR concentration 270 nM)
Summary of the method: as §1

[15] = tested on: PPARg homodimer (NR concentration 180 nM)
Summary of the method: as §1

[16] = tested on: PXR:RXRa (NR concentration 270 nM, RXRa partner concentration 90 nM)
Summary of the method: as §1

[17] = tested on: PXR homodimer (NR concentration 270 nM)
Summary of the method: as §1

[18] = tested on: RARa:RXR (NR concentration 270 nM, RXRa partner concentration 90 nM)
Summary of the method: as §1

[19] = tested on: RARa homodimer (NR concentration 270 nM)
Summary of the method: as §1

[20] = tested on: RARb:RXRa (NR concentration 270 nM, RXRa partner concentration 90 nM)
Summary of the method: as §1

Sequence	PBM binding z-score [1]	PBM binding z-score [2]	PBM binding z-score [3]	PBM binding z-score [4]	PBM binding z-score [5]	PBM binding z-score [6]	PBM binding z-score [7]	PBM binding z-score [8]	PBM binding z-score [9]	PBM binding z-score [10]	PBM binding z-score [11]	PBM binding z-score [12]	PBM binding z-score [13]	PBM binding z-score [14]	PBM binding z-score [15]	PBM binding z-score [16]	PBM binding z-score [17]	PBM binding z-score [18]	PBM binding z-score [19]	PBM binding z-score [20]
CCTCCGAGGACAACAGGAGGTCAGAGCTGCCAGA	1.35	2.3	2.21	1.51	-0.302	2.02	0.575	0.211	-0.642	-0.107	-0.0648	0.335	-1.15	-1.76	1.29	2.17	0.291	2.7	-0.117	2.88
ATCTCTAGGTAAGACTCAGTTCAGTAAAGAACGC	0.34	0.725	0.918	0.419	0.923	0.152	0.102	0.669	0.474	0.414	1.94	1.31	0.584	0.972	0.82	1.24	1.74	0.263	1.3	0.396
AGAATGAGGTTACCAAAGAGCAGGGAAACGCTTG	1.71	5.78	-0.463	2.41	-0.39	3.05	2.22	2.47	0.623	1.44	3.47	2.96	0.794	-0.0129	0.046	1.05	-0.21	1.71	-0.396	2
CCTGGGAGGACAACAGGAGGTCAGAGCTGCCAGA	1.53	2.1	2.07	1.57	-0.371	2.15	0.479	0.597	-0.563	0.161	-0.657	0.776	-0.434	-1.21	1.8	2.12	0.631	2.3	1.11	2.95
GCAGACAGGTGAAACGCTGGTAACTCAGGGTGGC	-0.319	0.0267	-0.492	-0.149	-1.44	0.737	0.389	0.0806	-0.77	-0.171	0.871	0.415	-0.505	-0.62	-1.22	-0.38	-0.927	0.0217	-0.662	0.668
TCTAGTTGGTCACGGAGGTCACACATGACGGGTA	3.11	3.52	2.42	3.42	0.605	4.06	3.59	4.13	3.55	3.84	2.5	4.34	1.38	0.722	2.93	4.71	1.67	4.56	1.18	4.01
CCTAGTTGGTCAGGAGGTCACACAACGGATATGA	3.71	3.52	1.69	3.53	0.623	4.25	3.47	4.16	1.47	3.3	1.95	3.66	0.747	0.329	3.64	4.16	1.53	4.94	2.05	3.63
GCTATTAGTTGAAAAGGCAACCGAATGATTCTCG	-0.25	-0.013	-0.222	-0.163	-0.383	0.216	0.532	1.07	0.168	0.651	-0.116	-0.52	0.324	0.295	1.02	-0.0791	0.363	0.226	0.557	0.109
AGAATGAGGATAAGATCAGGGAAACAGAATACAT	0.459	-0.133	-0.218	-0.0492	-0.342	-0.0848	1.2	-0.174	0.433	0.00747	-0.0375	-0.0536	-0.123	0.538	0.327	-0.171	0.272	0.067	0.354	0.0475
CTCGAAAGGTCCTGCTCAGGTGAGTATACCAAAC	0.485	0.0121	-0.23	0.151	-0.603	0.515	-0.342	0.119	-0.0279	-0.0509	-0.108	0.189	0.172	-0.54	-0.47	-0.11	-0.684	0.631	-0.103	1.06
TCATATAGGTAAAAGTGAAAGTCGAACGATATGA	0.173	0.399	-0.314	-0.0823	0.0543	1.84	3.25	4.43	4.62	4.68	3.02	2.69	1.14	1.16	0.424	0.212	0.0345	0.234	0.539	0.22
CCTAGCAGGCCAATCTGGGTCACGCAAGGCTTGA	1.04	1.43	-0.342	0.849	-1.08	3.34	3.18	3.08	0.775	2.35	4.65	5.54	0.23	-0.484	0.454	1.48	-0.572	2.17	-0.583	1.92
TCTATTAGTTGAATAGGGCAACCGAAACAGCGGA	0.393	0.654	-0.213	0.664	0.0451	1.16	0.438	1.92	3.61	2.81	2.01	1.19	0.574	0.929	0.658	0.411	0.0472	0.67	0.29	1.13
CAAACTAGGTCACAGAGCTCAAAGTCCGTGCGTA	4.29	3.18	0.278	2.01	0.231	5.45	8.88	7.47	5.2	7.26	8.61	8.86	3.69	1.2	1.74	1.81	-0.0569	2.68	0.446	4.13
ATCTCTAGCTAAGACTCAGTTCAGTGAAGAACGC	0.167	0.272	0.317	-0.057	0.629	-0.233	-0.0864	-0.493	-0.13	-0.144	-0.0797	0.0403	0.405	0.581	0.595	0.728	1.14	0.508	0.699	0.0718
TAGCATAGGTCAGATCGGGCCAGTATACGCTATA	3.66	2.95	-0.198	2.08	-0.138	3.38	1.65	1.67	0.311	1.05	-0.136	0.798	-0.196	-0.529	0.679	2.5	-0.583	2.5	-0.285	3.37
CGTCACAGTTCAAGGTAACGTAACAGAAAGCAGC	2.2	1.91	0.443	1.52	0.237	2.46	1.29	1.19	0.243	0.61	0.275	1.23	0.33	0.734	0.946	1.93	0.75	1.78	0.462	2.73
TCAGACAGGTGATGGTAACTCAGGTACGCAGTCG	0.415	0.602	0.0587	0.648	-0.117	1.16	0.601	1.7	3.35	2.55	2.18	0.496	-0.328	-0.349	0.0712	0.333	0.496	0.242	0.298	0.566
TCATATGGGTAAAGGTGAAAGTCGAACGATATGA	0.574	1.13	-0.287	1.09	-0.607	3.53	5.17	5.52	4.64	5.69	3.36	3.75	1.24	0.532	0.852	0.764	-0.418	1.66	0.221	1.79
GGTAGTTGGTCAGTAAAAGGTCACACACCGGTCG	3.14	4.29	4.91	4.07	1.47	4.34	2.7	4.44	2.46	3.81	0.823	3.16	0.932	0.24	4.48	4.95	1.37	5.68	3	4.28
ACTAGATGGTCAGCTGAGGTCACACACAATTCGG	4.73	3.89	2.33	3.48	0.584	3.6	1.95	2.13	0.736	1.61	0.982	2.14	1.06	0.428	2.89	5.58	1.53	4.43	1.34	3.75
ATATGTAGGTTAGCTGGGGTCATGCAGACTAGGC	4.32	5.63	1.92	4.51	0.764	5.44	6.19	5.5	3.22	5.13	6.73	6.58	3.11	1.46	3.23	6.14	2.18	5.87	1.4	3.44
AGAACGAGGGCAATGGGTTGATAGCACGGGTGGC	0.877	0.764	-0.127	0.316	0.02	1.67	1.78	1.38	-0.00991	1.08	3.27	3.01	0.598	-0.394	1.19	1.48	4.66	0.466	0.403	2.4
TATACAGGGTCCAAGGCCAGAGTACGAATGTCGA	0.36	0.228	0.0779	0.18	1.02	0.314	0.93	0.625	0.686	0.795	-0.0833	0.889	1	0.775	0.44	0.336	0.699	0.0317	0.427	1.2
AGAATGAGGGTATACGTAGATCAGGGAAGAAAGT	0.101	0.0157	-0.0552	-0.0551	-0.229	0.333	0.755	0.72	0.337	0.51	2.6	0.629	0.622	0.525	0.231	0.14	0.655	0.0305	-0.0376	0.267
ATCGAAAGGTGGAGGTGAGTATAGAGAAAGGGAA	0.433	0.583	-0.00361	0.504	0.617	0.622	0.263	0.302	0.265	0.243	-0.413	0.772	-0.138	-0.168	0.613	0.147	0.659	0.0317	1.06	1.28

From the supplement of paper PMC6555819
